# About 410 targets per protein were measured; listed, in parts, are those with the strongest signals and a random draw of the rest.
# Assays:
# Test in all cases: glycan array binding signal (z-score within array); higher = stronger binding
# Conditions in all cases: glycan notation: IUPAC condensed, linker removed
# [1] = target: Fuc(a1-2)Gal(b1-3)GalNAc
# Outline: (§1)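 Glycan array data came from 3228 arrays in the Consortium for Functional Glycomics database, and only arrays with an available protein sequence were kept. Glycan names were put into IUPAC-condensed notation, and columns mapping to the same glycan were averaged. The binding signal is a within-array Z-score, averaged across arrays of one protein sequence run at different concentrations or buffers and across linkers. A negative Z-score can be read as non-binding.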
# [2] = target: Fuc(a1-2)Gal(b1-4)GlcNAc(b1-3)Gal(b1-4)GlcNAc
# Outline: as §1
# [3] = target: Fuc(a1-2)[GalNAc(a1-3)]Gal
# Outline: as §1
# [4] = target: Fuc(a1-2)[GalNAc(b1-3)]Gal
# Outline: as §1
# [5] = target: Gal(a1-3)Gal
# Outline: as §1
# [6] = target: Gal(a1-6)Glc
# Outline: as §1
# [7] = target: Gal(b1-3)GalNAc(b1-4)Gal(b1-4)Glc
# Outline: as §1
# [8] = target: Gal(b1-3)[Fuc(a1-4)]GlcNAc(b1-3)Gal(b1-4)GlcNAc
# Outline: as §1
# [9] = target: Gal(b1-4)Glc
# Outline: as §1
# [10] = target: Gal(b1-4)GlcNAc(b1-6)Gal(b1-4)GlcNAc(b1-6)GalNAc
# Outline: as §1
# [11] = target: Gal3S(b1-3)GlcNAc
# Outline: as §1
# [12] = target: Gal3S(b1-4)Glc6S
# Outline: as §1
# [13] = target: Gal3S6S(b1-4)GlcNAc6S
# Outline: as §1
# [14] = target: Man(a1-3)[Man(a1-6)]Man(a1-6)[Man(a1-3)]Man(b1-4)GlcNAc(b1-4)GlcNAc
# Outline: as §1
# [15] = target: Neu5Ac(a2-3)Gal(b1-4)GlcNAc(b1-3)Gal(b1-4)GlcNAc(b1-3)Gal(b1-4)GlcNAc
# Outline: as §1
# [16] = target: Neu5Gc(a2-3)Gal(b1-3)[Fuc(a1-4)]GlcNAc
# Outline: as §1
# [17] = target: Neu5Gc(a2-3)Gal(b1-4)GlcNAc
# Outline: as §1
# [18] = target: Neu5Ac(a2-3)Gal(b1-4)[Fuc(a1-3)]GlcNAc(b1-3)GalNAc
# Outline: as §1
# [19] = target: Neu5Ac(a2-3)Gal(b1-4)[Fuc(a1-3)]GlcNAc(b1-6)[Gal(b1-3)]GalNAc
# Outline: as §1
# [20] = target: Neu5Ac(a2-3)Gal(b1-4)[Fuc(a1-3)]GlcNAc(b1-6)[Neu5Ac(a2-3)Gal(b1-3)]GalNAc
# Outline: as §1
# [21] = target: Neu5Ac(a2-3)GalNAc(b1-4)GlcNAc
# Outline: as §1
# [22] = target: Neu5Ac(a2-3)[Neu5Ac(a2-6)]GalNAc
# Outline: as §1
# [23] = target: Neu5Ac(a2-6)Gal(b1-4)GlcNAc
# Outline: as §1
# [24] = target: Neu5Ac(a2-6)Gal(b1-4)GlcNAc(b1-3)Gal(b1-4)GlcNAc(b1-3)Gal(b1-4)GlcNAc
# Outline: as §1
# [25] = target: Neu5Ac(a2-8)Neu5Ac(a2-3)[GalNAc(b1-4)]Gal(b1-4)Glc
# Outline: as §1
# [26] = target: Neu5Ac9Ac(a2-6)Gal(b1-4)GlcNAc
# Outline: as §1
# [27] = target: Neu5Gc(a2-6)Gal(b1-4)GlcNAc
# Outline: as §1
Binder,glycan array binding signal (z-score) [1],glycan array binding signal (z-score) [2],glycan array binding signal (z-score) [3],glycan array binding signal (z-score) [4],glycan array binding signal (z-score) [5],glycan array binding signal (z-score) [6],glycan array binding signal (z-score) [7],glycan array binding signal (z-score) [8],glycan array binding signal (z-score) [9],glycan array binding signal (z-score) [10],glycan array binding signal (z-score) [11],glycan array binding signal (z-score) [12],glycan array binding signal (z-score) [13],glycan array binding signal (z-score) [14],glycan array binding signal (z-score) [15],glycan array binding signal (z-score) [16],glycan array binding signal (z-score) [17],glycan array binding signal (z-score) [18],glycan array binding signal (z-score) [19],glycan array binding signal (z-score) [20],glycan array binding signal (z-score) [21],glycan array binding signal (z-score) [22],glycan array binding signal (z-score) [23],glycan array binding signal (z-score) [24],glycan array binding signal (z-score) [25],glycan array binding signal (z-score) [26],glycan array binding signal (z-score) [27]
LKITALY (Gibberella zeae) (protein) MGNFHESSNNIWLEDGHILHAECGNGEGDYVESTLDLDYYIGNDDGSFSWGGENFSGSASNITLDIEGDDNIPVLRAELNPMDGDPVEANVNLSERIGNDCGTLIFLA,-0.361,-0.364,-0.347,-0.36,-0.354,-0.352,-0.358,-0.337,-0.357,-0.342,4.13,2.82,3.55,-0.347,3.85,-0.358,3.69,,,,,,,,,,
"SAG3 (Toxoplasma gondii), Q9BJ39 (protein) MQLWRRRAAGPASLGRQSLPLGCFFAAFGLCVLSAILGTGERGLFVAAGNSRRKITYFGTLTQKAPNWYRCSSTRAKEEVVGHVTLNKEHPDMTIECVDDGLGGEFLPLEGARSSYPRVCHIDAKDQDDCERNRGFLTDYIPGAKQYWYKIEKVEQNGEQSVLYKFTVPWILLPPAKQRYKVGCRYPNHEYCFVEVTVEPTPPMVEGKRVTCGYSESGPVNLEVDLSKNANFIEIRCGEQHHPQPSTYTLQYCSGDSVDPQKCSPQSLTNIFYDYSSSWWKGKLNGPDGATLTIPPGGFPEEDKSFLVGCSLTVDGPPFCNVKVRVAGNPRKWERGGGGHPGSGGLQPGTDGETQAGTGSSAGASSRMASVALAFLLGLLVHVAA",,,,,,,,,,,,,,,,,,16,3.05,2.02,-0.469,-0.226,-0.372,-0.049,2.27,0.292,-0.387

# From the supplement of paper PMC8728848
